Screening results as filed in PubChem BioAssay.
PREPL inh = PREPL enzyme inhibitors, primary screen, biochemical, fluorescence polarization. recombinant PREPL, fluorescence polarization activity-based probe. inhibition, % at 5.96 µM. 0.68% of 320,000 active; in the data active means inhibition above about 43%
Target sequence (Q4J6C6 whole entry, looked up): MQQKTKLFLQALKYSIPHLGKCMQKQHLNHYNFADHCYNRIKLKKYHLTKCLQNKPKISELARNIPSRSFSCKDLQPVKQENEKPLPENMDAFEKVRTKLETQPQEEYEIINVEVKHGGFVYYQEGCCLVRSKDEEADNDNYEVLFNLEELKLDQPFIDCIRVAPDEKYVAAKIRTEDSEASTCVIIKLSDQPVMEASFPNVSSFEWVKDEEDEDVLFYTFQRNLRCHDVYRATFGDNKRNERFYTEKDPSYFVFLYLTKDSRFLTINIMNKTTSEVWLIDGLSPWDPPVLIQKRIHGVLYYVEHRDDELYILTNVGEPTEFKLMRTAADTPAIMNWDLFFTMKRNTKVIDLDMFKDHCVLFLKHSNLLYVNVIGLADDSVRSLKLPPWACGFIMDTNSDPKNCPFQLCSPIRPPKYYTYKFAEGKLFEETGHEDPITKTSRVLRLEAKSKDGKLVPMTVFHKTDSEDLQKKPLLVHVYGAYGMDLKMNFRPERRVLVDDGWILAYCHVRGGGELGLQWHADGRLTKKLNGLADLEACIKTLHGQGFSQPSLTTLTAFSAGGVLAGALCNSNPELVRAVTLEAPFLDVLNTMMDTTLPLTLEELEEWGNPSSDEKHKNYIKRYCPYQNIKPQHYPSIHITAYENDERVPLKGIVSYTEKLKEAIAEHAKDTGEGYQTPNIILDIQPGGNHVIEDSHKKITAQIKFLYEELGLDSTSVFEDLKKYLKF
LYPLA2 counter = LYPLA2 inhibitors, primary screen, counter-screen for PME1 inhibitor project, biochemical, fluorescence polarization, FP-Rh probe ABPP | recombinant LYPLA2 | inhibition, % at 5.9 µM | 0.38% of 320,000 active | AID 2177, 2009;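 active means inhibition above the screen-wide mean plus 3 SD, limit set per campaign, cut at about 26% in these data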
Fam108B inh = mouse Fam108B serine hydrolase inhibitors, primary screen, counter-screen for RBBP9 inhibitor project, biochemical, fluorescence polarization | inhibition, % at 9.51 µM | recombinant Fam108B, FP-Rh probe fluorescence polarization | 0.33% of 300,000 active;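 active means inhibition above the screen mean inhibition plus 3 SD, computed separately per campaign, cut at about 18% in these data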;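 further: inhibitors lower polarization as less probe binds the enzyme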
LYPLA1 inh = LYPLA1 inhibitors, primary screen, counter-screen for PME1 inhibitor project, biochemical, fluorescence polarization, FP-Rh probe ABPP | Acyl-protein thioesterase 1 (Homo sapiens), O75608 | recombinant LYPLA1 | inhibition, % at 5.9 µM | 0.16% of 320,000 active | AID 2174, 2009;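 active means inhibition above the mean of all tested compounds plus 3 SD, set per campaign, cut at about 14% in these data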;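 further: inhibitors block serine hydrolase probe labeling of LYPLA1 so polarization falls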
PME-1 inh = PME-1 inhibitors via competitive probe labeling, primary screen, biochemical, fluorescence polarization, FP-Rh probe, HTS. Protein phosphatase methylesterase 1 (Homo sapiens), Q9Y570. recombinant PME-1. inhibition, % at 5.9 µM. 0.53% of 320,000 active. AID 2130, 2009;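 active means inhibition above the campaign mean of all compounds plus 3 SD, cut at about 26% in these data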;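 further: competitive labeling of PME-1 active site by serine hydrolase directed probe; inhibitors block probe labeling so polarization falls and inhibition rises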
Fam108b confirm = mouse Fam108b serine hydrolase inhibitors, confirmation, counter-screen for RBBP9 inhibitor project, biochemical, fluorescence polarization, triplicate | 44% of 930 active | recombinant Fam108b, FP-Rh probe fluorescence polarization | shares compounds with Fam108B inh | inhibition, % at 9.51 µM | AID 1978, 2009;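 active means inhibition above a limit from the primary screen, the mean over all compounds plus 3 SD, cut at about 19% in these data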;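 further: inhibitors free the probe so polarization falls as inhibition rises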
Fam108b ABPP HTS = inhibition of mouse Fam108b by HTS hits, late-stage follow-up, biochemical, gel-based ABPP, soluble recombinant form. inhibition, % at 20 µM. shares compounds with Fam108B inh. 44% of 260 active. fluorophosphonate probe; in the data active means inhibition above about 40%
A number is an active result; n = inactive; x = no result given. This is a sample that favours compounds with a hit; in the whole collection about 1.3% have one here.

SMILES | PREPL inh | LYPLA2 counter | Fam108B inh | LYPLA1 inh | PME-1 inh | Fam108b confirm | others
CCOC(=O)N1CCN(CCC(=O)Nc2ccc(OC)cc2OC)CC1 | n | n | n | n | n | x
CC(Sc1nnc(NCc2ccccc2)s1)C(=O)Nc1ccc2c(c1)C(=O)c1ccccc1C2=O (centres undefined) | n | n | 38 | n | n | 19
O=[N+]([O-])c1cccc(-c2csc(N/N=C/c3cccc(O)c3)n2)c1 | n | n | 32 | n | n | 31
N#CCCN(C(=O)COC(=O)COc1ccc(Cl)cc1)c1ccccc1 | n | n | n | n | n | x
COc1cc(/C=N/NC(=O)CCn2c3ccccc3c3ccccc32)ccc1O | n | n | 24 | n | n | n
COc1cc(/C=C/c2ccc3cccc(O)c3n2)c(Br)cc1O | n | n | n | n | 28 | x
Cc1cccc(NC(=O)/C(C#N)=C/c2ccc(Cl)cc2)n1 | n | n | 19 | n | n | n
COc1cc(/C=N/NC(=O)c2cc3ccccc3[nH]2)ccc1O | n | n | 20 | n | 36 | 19
C#CCOCCOCCOCCNc1nc(N2CCOCC2)nc(N2CCN(C(=O)[C@H](CCCN=C(N)N)n3cc(C(N)[C@@H](C)CC)nn3)CC2)n1 (some centres undefined) | n | x | x | x | x | x
COc1ccc2nc(-n3c(O)c(C4=c5ccccc5=NC4=O)[nH]c3=S)sc2c1 | n | n | 37.1 | n | 53.8 | 36.1 | Fam108b ABPP HTS=n
C/C(=N\NC(=O)c1cc(O)cc(O)c1)c1ccc(NC(=O)Cc2ccccc2)cc1 | n | n | 27 | n | n | n
Cc1ccccc1NC1=C/C(=N\S(=O)(=O)c2cccs2)c2ccccc2C1=O | n | n | 40.5 | n | 29.6 | 59.9 | Fam108b ABPP HTS=60.0
CCc1ccc(S(=O)(=O)N=C2C=C(Sc3ncn[nH]3)C(=O)c3ccccc32)cc1 | x | x | x | x | x | x | Fam108b ABPP HTS=60.0
Cc1ccc(/C=C(\CCC(=O)O)c2nc3ccccc3s2)cc1[N+](=O)[O-] | n | n | n | n | n | x
CCOC(=O)C1=C(C)N=c2s/c(=C\c3ccc(O)c([N+](=O)[O-])c3)c(=O)n2C1c1ccccc1OC (centres undefined) | n | n | 28 | n | n | 45
Cc1ccc2c(c1)[nH]c1c(N3CCN(Cc4ccccc4)CC3)ncnc12 | 55 | n | n | n | n | x
Cc1ccc(-n2c(O)c(/C=N/Nc3ccc(S(=O)(=O)N4CCOCC4)cc3[N+](=O)[O-])c3ccccc3c2=O)c(C)c1 | n | n | 32.2 | n | 34.4 | 45.5 | Fam108b ABPP HTS=45.0
CN(C)c1ccc(-c2sc(Nc3ccccc3)n[n+]2-c2ccc(F)cc2)cc1 | n | n | n | n | n | x
CCOC(=O)c1c(NC(=O)CSc2nnc(C)o2)sc(C)c1C | n | n | n | n | n | x
C1CCC(c2nn3c(-c4n[nH]c5c4CCC5)nnc3s2)CC1 | n | n | n | n | n | x
Cc1ccc(C2CCN(C(=S)NC(C)C)C2)cc1 (centres undefined) | n | n | n | n | n | x
NC(=O)c1nn(Cc2ccccc2)c(=O)c2ccccc12 | n | n | n | n | n | x
CN(C)S(=O)(=O)c1cccc(NC(=O)COC(=O)c2cc(-c3cccc(Br)c3)nc3ccccc23)c1 | n | n | 31 | n | n | 60 | Fam108b ABPP HTS=90
CN(C)S(=O)(=O)c1ccc(-c2csc(N/N=C/c3ccc(O)cc3)n2)cc1 | n | n | 29 | n | 35 | n
CC(C)NS(=O)(=O)c1ccc(NC(=O)C(C)OC(=O)CCC2CCCC2)cc1 (centres undefined) | n | n | x | n | n | x
SMILES | PREPL inh | LYPLA2 counter | Fam108B inh | LYPLA1 inh | PME-1 inh | Fam108b confirm | others
O=C(O)c1ccc(N/N=C/c2ccc(-c3ccc(Br)cc3)o2)cc1 | n | n | n | n | 33 | x
COc1cc(/C=N/NC(=O)c2cccc(NC(=O)c3ccccc3)c2)ccc1O | n | n | n | n | n | x
CN(/N=C/c1ccc(O)cc1O)c1nc(-c2ccccc2)cc(-c2ccccc2)n1 | n | n | 32.7 | n | n | 19.1
O=C(COC(=O)C1CCC1)Nc1cccc(S(=O)(=O)N2CCOCC2)c1 | n | n | n | n | n | x
COc1ccccc1NC(=O)c1cc2cc(Br)ccc2cc1O | n | n | 38 | n | n | n
CCOc1cc(/C=C2\N=C(SC)SC2=O)cc([N+](=O)[O-])c1OC(C)=O | n | n | 21.5 | n | n | n
O=C1[C@@H]2Cc3c([nH]c4ccccc34)C(c3ccc([N+](=O)[O-])cc3)N2C(=O)CN1C1CC1 (some centres undefined) | n | n | n | n | n | x
Cc1nc2scc(-c3ccc(Cl)cc3)c2c(=O)o1 | n | n | 46 | n | n | 79 | Fam108b ABPP HTS=80
Cc1nn(-c2ccccc2)c(C)c1/C=N/Nc1nc2ccccc2[nH]1 | n | n | n | n | n | x
CC(=O)Nc1ccc(NC2=CC(=NS(=O)(=O)c3cccs3)c3ccccc3C2=O)cc1 | x | x | x | x | x | x | Fam108b ABPP HTS=n
O=C(O)CCCN1C(=O)/C(=C/C=C/c2ccco2)SC1=S | n | n | 50.0 | n | n | n
CC(=O)Oc1c(I)cc(I)cc1C(=O)Nc1ccc(Cl)cc1 | n | n | n | n | 61 | x
CN(c1ccccc1)S(=O)(=O)c1cccc(NC(=O)c2cc(=O)c3ccccc3o2)c1 | n | n | n | n | n | x
O=C(N/N=C/c1ccc(O)c(O)c1)c1ccc(CSc2cccc3cccnc23)cc1 | n | n | 43.5 | n | 53.7 | 25.9
CCOc1ccc2[nH]c(C(=O)N/N=C/c3cc(OC)c(OC)c(OC)c3)cc2c1 | n | n | 29 | n | n | n
Cc1cc2cc(CNC(=O)c3ccco3)ccc2n1C | n | n | n | n | n | x
COc1cccc(/C=N/NC(=O)c2cc3c(OC)cccc3[nH]2)c1OC | n | n | n | n | n | x
Cc1cc(C)n(-c2ccccc2C#N)n1 | n | n | n | n | n | x
O=C(CNC(=O)c1ccco1)NCc1ccc2c(c1)OCO2 | n | x | x | x | x | x
COc1ccccc1OCCCC(=O)Nc1ccc(N2CCOCC2)cc1 | n | n | n | n | n | x
O=C(O)c1ccc(/C=N\Nc2ccc(S(=O)(=O)N3CCOCC3)cc2[N+](=O)[O-])cc1 | n | n | n | n | n | x
Cc1cc(SCC(=O)c2cccc([N+](=O)[O-])c2)nc(=O)[nH]1 | n | n | n | n | n | x
CCN(CC)CCCNC(=O)C1c2ccccc2C(=O)N(CCOC)C1c1ccc(F)cc1 (centres undefined) | n | n | n | n | n | x
COc1ccc(-c2[nH]c3ccccc3c2SCCN)cc1 | 55 | n | n | n | n | x
Cc1ccccc1NC1=C/C(=N\S(=O)(=O)c2ccc(C(=O)O)cc2)c2ccccc2C1=O | n | 31.8 | 54.0 | n | 35.7 | 88.8 | Fam108b ABPP HTS=n
